TDP1 cell noCPT: qHTS for Inhibitors of human tyrosyl-DNA phosphodiesterase 1 (TDP1): qHTS in cells in absence of CPT | AID 686978, 2013 | 15% of 420,000 active | DT40 Tdp1-/- hTDP1 cells, no CPT, ATP luminescence, 48 h | Potency, µM (series often up to 46.2 µM), hits mostly inhibitors; also: nearly all actives have a fitted effect of over 55% in size
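Readout: luminescence from CellTiter-Glo after 30 min in the dark at RT. Cells: DT40 Tdp1-/- with stable hTDP1, 400/well. Exposure: compounds alone, ≥48 hr, 37 °C.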
TDP1 cell CPT: DT40-hTDP1 cell growth loss with CPT | chicken DT40 Tdp1-/-;hTDP1 cells + 20 nM CPT, ATP luminescence, 48 h | Potency, µM (doses to about 46.2 µM), most hits filed as inhibitors | 12% of 420,000 active | AID 686979; also: nearly all actives have a fitted effect of over 55% in size
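Chicken DT40 Tdp1-/- cells stably complemented with human TDP1 were seeded at 400 cells/well in medium containing 20 nM camptothecin, exposed to pin-transferred compounds, and grown at 37 °C for at least 48 hr. Viability was read as ATP luminescence.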
KAT2A inh: blocks human GCN5L2 histone acetyltransferase; GCN5L2 HAT assay, ThioGlo1 CoA-SH fluorescence; 0.21% of 390,000 active; Q92830; AID 504327; Potency, µM (doses to about 58.9 µM), hits mostly inhibitors
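Titration-based screen in which CoA formation is detected via maleimide probe ThioGlo1 (50uM) turning fluorescent on thiol reaction; substrates H3(1-25) 75uM and acetyl-CoA 70uM, GCN5L2 20nM, 20 min incubation at room temperature.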
VDR inhibitor: inhibitors of human vitamin D receptor | VDR-SRC2-3 peptide fluorescence polarization, 2 h | Potency, µM, most hits filed as inhibitors | P11473 | 0.93% of 400,000 active
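Fluorescence polarization assay of small-molecule disruption of VDR binding to coregulator peptide SRC2-3. Compounds and controls pin-transferred, then read after 2 h incubation at ambient room temperature.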
TDP1 inh: blocks human tyrosyl-DNA phosphodiesterase 1. recombinant TDP1, AlphaScreen DNA substrate cleavage. Potency, µM (titrated, usually from 130 µM), actives largely listed as inhibitors. 0.28% of 350,000 active; also: nearly all actives have a fitted effect of over 40% in size
Target sequence (Q9NUW8 whole entry, looked up): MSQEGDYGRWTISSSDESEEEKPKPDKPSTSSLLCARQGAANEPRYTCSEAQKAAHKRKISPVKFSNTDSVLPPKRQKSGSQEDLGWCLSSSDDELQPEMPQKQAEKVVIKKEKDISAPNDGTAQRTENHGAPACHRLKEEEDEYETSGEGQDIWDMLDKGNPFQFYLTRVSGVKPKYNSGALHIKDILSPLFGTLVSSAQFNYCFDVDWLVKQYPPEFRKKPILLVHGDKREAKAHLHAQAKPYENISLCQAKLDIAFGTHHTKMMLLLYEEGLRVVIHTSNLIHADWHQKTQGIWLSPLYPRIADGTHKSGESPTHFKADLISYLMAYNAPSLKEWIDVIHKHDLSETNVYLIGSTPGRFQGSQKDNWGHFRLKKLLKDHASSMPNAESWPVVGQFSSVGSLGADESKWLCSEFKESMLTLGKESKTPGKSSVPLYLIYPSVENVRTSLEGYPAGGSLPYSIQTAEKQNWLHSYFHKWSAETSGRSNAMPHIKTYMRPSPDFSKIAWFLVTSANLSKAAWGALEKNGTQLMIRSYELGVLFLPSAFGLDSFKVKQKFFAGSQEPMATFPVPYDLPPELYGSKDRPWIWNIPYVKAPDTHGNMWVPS
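AlphaScreen read-out: signal falls as enzyme removes the 3' tyrosine-FITC from a 5'-biotinylated DNA oligo (15 nM, 5 min, RT). Enzyme was E. coli-made recombinant Tdp1 at 1 nM, exposed to compound for 15 min beforehand; beads 10 ug/ml, 10 min.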
PLK1 PBD block: blocks phosphopeptide binding to human PLK1 polo-box domain. P53350. Plk1 PBD binding of FITC phosphopeptide, fluorescence polarization. Potency, µM, actives largely listed as inhibitors. 2.8% of 360,000 active; also: series mostly up to about 57 µM; nearly all actives have a fitted effect of over 65% in size
VDR inh confirm: confirmation of human vitamin D receptor inhibitors | shares compounds with VDR inhibitor | VDR-coactivator inhibition assay, qHTS confirmation | Potency, µM, actives largely listed as inhibitors | 89% of 840 active | AID 602199
VDR FP fluor: VDR (human) coactivator binding inhibition, fluorescein polarization; shares compounds with VDR inhibitor; VDR-coactivator binding, fluorescein fluorescence polarization; Potency, µM (doses to about 57.1 µM), most hits filed as inhibitors; 48% of 840 active; AID 602200
VDR bla: inhibits human VDR in beta-lactamase reporter cells; 23% of 840 active; VDR beta-lactamase reporter cells, FRET ratio; cells co-treated with VDR agonist LG190178; shares compounds with VDR inhibitor; Potency, µM (top dose mostly 46.1 µM), most hits filed as inhibitors
VDR cytotox: cytotoxic in counter-screen for VDR inhibitors | shares compounds with VDR inhibitor | cytotoxicity counter-screen, cell viability, qHTS | Potency, µM (titrated, usually from 48.3 µM), most hits filed as cytotoxic | 18% of 840 active; also: nearly all actives have a fitted effect of over 75% in size
Hits are given with their value; - = inactive; ? = inconclusive; . = not tested or not shown; [ ] = remark or other dose. Sampled rows, rich in hits. Any-hit rate of the full collection: about 18%. Calls follow the shape of the dose curve; as a rule, active = well fitted curve in the direction sought with a large enough effect; inconclusive = small, poorly fitted or top-dose-only effect, or another doubt; inactive = no such curve, though single readings can be large; an effect the other way counts as inactive or inconclusive.

SMILES	TDP1 cell noCPT	TDP1 cell CPT	KAT2A inh	VDR inhibitor	TDP1 inh	PLK1 PBD block	VDR inh confirm	VDR FP fluor	VDR bla	VDR cytotox
COc1cc(/C=C/C(=O)OCC(=O)NC2CCCCCCC2)ccc1O	-	-	-	-	-	-	.	.	.	.
CCOc1ccc(C(=O)CC(C(=O)O)N2CCN(Cc3ccccc3)CC2)cc1 (stereo unspecified)	3.7µM	21µM	-	50µM	-	-	24	28µM	-	-
COC(=O)c1c(NC(C)=O)c2c3c(sc2n1Cc1cc(C)ccc1C)CCCC3	-	-	-	-	-	.	.	.	.	.
O=C(COc1ccc(F)cc1)Nc1nc2c(s1)CCCC2	-	-	?	-	-	-	.	.	.	.
CC1(OC(=O)C2CCCC2)C(=O)C=C2C=C(c3ccsc3)N(CCc3c[nH]c4ccccc34)C=C2C1=O (stereo unspecified)	?	21µM	-	?	-[12.3 µM]	-	?	?	-	-
CC(C)C[C@H](N)c1nnc(S(=O)(=O)Cc2ccc(F)cc2)o1	2.1µM	1.3µM	-	32µM	-	?	?	20µM	?	?
CCOC(=O)CC1(C)Sc2ccccc2N1S(=O)(=O)c1ccc(C)cc1 (stereo unspecified)	?	?	.	.	.	-	.	.	.	.
CCCOc1ccccc1/C=C1/C(=O)ON=C1C	?	?	-	25µM	.	3µM	13	?	-	-
CSc1ccc(/C=C/C(=O)c2c(O)cc(C)oc2=O)cc1	?	-	?	?	.	-	5.3	-	?	?
CC(Sc1nnc2ccccn12)C(N)=O (stereo unspecified)	-	-	-	-	-	-	.	.	.	.
c1ccc(CCc2nn3c(Cc4ccccc4)nnc3s2)cc1	?	?	-	79µM	-	11µM	28	25µM	-	?
N#Cc1c(Nc2ccccc2)s[nH]c1=O	8.2µM	8.2µM	-	?	.	-	7.5	-	-	-
O=C(Nc1ccccc1F)c1nc(S(=O)(=O)Cc2ccccc2F)ncc1Cl	0.92µM	1.3µM	-	14µM	-	.	2.8	8.9µM	?	12µM
COc1ccccc1N1CCN(CC(=O)c2c(C)[nH]c3ccccc23)CC1	?	?	-	-	-	-	.	.	.	.
CCCOc1ccc(/C=C2/C(=O)ON=C2C)cc1OCC	?	?	-	?	.	1.7µM	13	7.1µM	?	-
CC(C)CN(C[C@@H](O)[C@H](Cc1ccccc1)NC(=O)O[C@H]1CCOC1)S(=O)(=O)c1ccc(N)cc1	.	.	-	-	-	.	.	.	.	.
Cc1ccc(S(=O)(=O)N2CCN=C2SCc2ccc(Cl)c(Cl)c2)cc1	-	-	-	-	-	-	.	.	.	.
O=C(Nc1ccc2ccccc2c1)c1nc(S(=O)(=O)Cc2ccccc2F)ncc1Cl	1.3µM	0.71µM	.	.	.	.	3.5	3.5µM	18µM	19µM
CC(O)C(NS(=O)(=O)c1ccc2ccccc2c1)C(=O)OCC(=O)Nc1ccccc1OC(F)F (stereo unspecified)	-	-	.	-	.	-	.	.	.	.
Cc1cc(NC(=O)CSc2cn(CCNC(=O)c3ccccc3)c3ccccc23)no1	?	-	-	-	-	?	.	.	.	.
CC(C)C1=CC2=CC[C@@H]3[C@@](C)(C(=O)O)CCC[C@]3(C)C2CC1 (stereo partly specified)	-	-	.	.	-	.	.	.	.	.
Cc1[nH]n(-c2ncc(-c3ccccc3)s2)c(=O)c1C(c1ccc(Cl)cc1)C(C#N)C#N (stereo unspecified)	?	?	-	35µM	-	3.8µM	6.7	?	-	-
COC(=O)c1sc(NC(=O)OCc2ccccc2)nc1CCNC(=O)OC(C)(C)C	?	?	.	.	.	-	.	.	.	.
CCOc1cc(/C=C2\N=C(C)OC2=O)cc(Cl)c1OCC(=O)OC	?	?	.	45µM	.	-	9.5	?	-	-
CCCN(CC(=O)Nc1ccccc1C)C(=O)C1CC(=O)N(Cc2ccccc2)C1 (stereo unspecified)	-	-	?	-	.	-	.	.	.	.
SMILES	TDP1 cell noCPT	TDP1 cell CPT	KAT2A inh	VDR inhibitor	TDP1 inh	PLK1 PBD block	VDR inh confirm	VDR FP fluor	VDR bla	VDR cytotox
O=C(Oc1csc(=S)n1C(=O)c1ccccc1)c1ccccc1	?	?	-	?	-	3µM	?	8.9µM	-	-
CCCCN(Cc1ccccc1)C(=O)C1CCC(=O)N(CCc2ccccn2)C1 (stereo unspecified)	-	-	-	-	-	-	.	.	.	.
CCCn1c(SCC(=O)NCc2ccc(OC)cc2)n[nH]c1=O	-	-	-	-	-	-	.	.	.	.
O=C1c2ccccc2C(=O)N1OS(=O)(=O)c1ccccc1	.	.	-	.	-	.	.	.	.	.
O=[N+]([O-])c1c(NCCCO)cc(Sc2nc3ccccc3s2)c2nonc12	0.79µM	1.3µM	?	16µM	-	0.95µM	6	?	?	?
O=C(NNc1cc(Br)c(O)c(Br)c1)c1ccccc1	18µM	?	-	79µM	-	-	?	?	-	-
COC(=O)C1OC(=O)C2OC23[C@]2(C)C(OC(C)=O)CC4C(C)(C)C(=O)CC[C@]4(C)C2CC[C@@]13C (stereo partly specified)	-	-	-	-	-	.	.	.	.	.
CSc1ccccc1OCc1cc(C(=O)N(C)Cc2ccncn2)no1	-	-	-	-	-	-	.	.	.	.
Cc1sc(NC(=O)c2ccccc2)c(C(=O)c2ccccc2)c1C	?	?	-	56µM	-	6.7µM	19	8.9µM	-	-
COc1cccc(NC(=O)c2cc(-c3ccc(OC)cc3OC)nc3ccccc23)c1	?	?	.	-	.	-	.	.	.	.
Cc1cccc(C)c1NC(=O)c1nc(S(=O)(=O)Cc2ccccc2F)ncc1Cl	5µM	1.3µM	.	.	.	.	?	4µM	6.5µM	?
O=C(Nc1nccs1)c1sc2cc(Cl)ccc2c1Cl	?	?	-	-	-	-	.	.	.	.
Cc1cc(OC(=O)c2ccccc2F)c([N+](=O)[O-])c(=O)[nH]1	-	-	-	-	-	-	.	.	.	.
CC(=O)C1=C(c2ccc(Br)cc2)C(=O)c2ccccc2C1=O	1.5µM	1.3µM	-	25µM	-	-	5	7.9µM	2.9µM	8.4µM
CCn1cnc2sc(-c3ccccc3)cc2c1=O	-	-	-	-	-	-	.	.	.	.

Assay outcomes from PubChem BioAssay.
